# Source: PubChem BioAssay (National Center for Advancing Translational Sciences (NCATS))
# In the library only some 18% were active in any assay of this set; here they are far more common.
# DT40 TDP1 CPT – qHTS for Inhibitors of human tyrosyl-DNA phosphodiesterase 1 (TDP1): qHTS in cells in presence of CPT. chicken DT40 Tdp1-/-;hTDP1 cells + 20 nM CPT, ATP luminescence, 48 h. Potency, µM (doses to about 46.2 µM), hits mostly inhibitors. 420,000 compounds, 12% hits; also: nearly all actives have a fitted effect of over 55% in size
#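 Chicken DT40 Tdp1-/- cells complemented with human TDP1, 400 cells/well, exposed to compounds plus 20 nM camptothecin for at least 48 h at 37 C; viability read as ATP content by CellTiter-Glo luminescence.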
# TDP1 block – qHTS Assay for Inhibitors of Tyrosyl-DNA Phosphodiesterase (TDP1) | recombinant TDP1, AlphaScreen DNA substrate cleavage | Potency, µM (titrated, usually from 130 µM), usual class: inhibitors | 350,000 compounds, 0.28% hits | AID 485290, 2010; also: nearly all actives have a fitted effect of over 40% in size
# Target sequence (Q9NUW8 whole entry, looked up): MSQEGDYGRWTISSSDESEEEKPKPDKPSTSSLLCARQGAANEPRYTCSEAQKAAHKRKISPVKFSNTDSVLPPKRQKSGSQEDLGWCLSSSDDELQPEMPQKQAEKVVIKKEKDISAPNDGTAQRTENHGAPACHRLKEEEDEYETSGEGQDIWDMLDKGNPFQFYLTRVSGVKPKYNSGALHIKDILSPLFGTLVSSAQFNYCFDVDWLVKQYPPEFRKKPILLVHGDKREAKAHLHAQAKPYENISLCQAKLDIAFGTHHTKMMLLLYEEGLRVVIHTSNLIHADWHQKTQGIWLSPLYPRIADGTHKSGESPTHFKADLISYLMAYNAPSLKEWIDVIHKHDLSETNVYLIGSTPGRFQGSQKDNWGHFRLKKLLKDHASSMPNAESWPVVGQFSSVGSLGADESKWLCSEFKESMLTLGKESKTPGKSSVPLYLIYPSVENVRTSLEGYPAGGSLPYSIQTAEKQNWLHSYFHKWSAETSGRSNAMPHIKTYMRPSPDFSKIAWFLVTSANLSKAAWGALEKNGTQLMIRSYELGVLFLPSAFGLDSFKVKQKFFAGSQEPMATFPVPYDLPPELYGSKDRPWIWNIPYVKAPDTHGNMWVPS
#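 Tdp1 1 nM final; 15 min RT w/ cpd; substrate 15 nM, 5 min; beads 10 ug/ml, 10 min; AlphaScreen read. Neg ctrl: no enzyme.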
# IL-1B inflam inh – qHTS for Inhibitors of Inflammasome Signaling: IL-1-beta AlphaLISA Primary Screen. THP-1 LPS/ATP IL-1B secretion, AlphaLISA, 16 h; hits give low values. activity change, % at 57.5 µM. 360,000 compounds, 4.7% hits. AID 743279, 2014; in the data active = activity change below about -50%; inconclusive = mostly about -30% to -49%
#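 THP-1 cells pretreated 1 hr with compounds (up to 57.5 uM final), then stimulated with LPS (250 ng/mL final) plus ATP (1.25 mM final); secreted IL-1B measured by AlphaLISA after 16 hr, decreased signal indicating inhibition.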
# DT40 TDP1 no CPT – qHTS for Inhibitors of human tyrosyl-DNA phosphodiesterase 1 (TDP1): qHTS in cells in absence of CPT; DT40 Tdp1-/- hTDP1 cells, no CPT, ATP luminescence, 48 h; Potency, µM (titrated, usually from 46.2 µM), usual class: inhibitors; 420,000 compounds, 15% hits; AID 686978, 2013; also: nearly all actives have a fitted effect of over 55% in size
#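 Camptothecin absent (DMSO only). Human TDP1-complemented DT40 knockout cells, 400 cells/well, 37 °C for minimum 48 hr; ATP measured via CellTiter-Glo, 30 min dark incubation, luminescence.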
# TGFb inhibitor – qHTS for Inhibitors of TGF-b; 410,000 compounds, 1.2% hits; HepG2 CAGA-GFP TGF-b/SMAD3 reporter, GFP fluorescence, 18 h; TGF-beta stimulated, 500 pg/mL final; Potency, µM (doses to about 46.1 µM), hits mostly inhibitors; AID 588855, 2011; also: nearly all actives have a fitted effect of over 65% in size
#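 Read-out: total well GFP (ex488/em500-530) summed from mean per-cell fluorescence. Cells: HEPG2 CAGA-GFP, 1% FBS DMEM, 18 h at 37 degrees C with 500 pg/mL final TGF-beta. Unstimulated wells served as the full-inhibition control; stimulated DMSO wells = 0%.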
# HepG2 viability – qHTS for Inhibitors of TGF-b: Cytotox Counterscreen | HepG2 CAGA-GFP viability, ATP luminescence, 18 h | Potency, µM (series often up to 46.1 µM), hits mostly cytotoxic | 410,000 compounds, 0.76% hits | AID 588856, 2011
#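 HepG2 CAGA-GFP cells (1000/well, DMEM with 1% FBS) received compound, then TGF-beta at 500 pg/mL final, and were incubated 18 hours at 37 degrees C. Viability was read by CellTiter-Glo luminescence. Media-only wells were set as complete cell-killing and DMSO as no toxicity.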
# A number is an active result; i = inactive; ? = inconclusive; nt = no result given. Unless noted, calls follow the shape of the dose curve; as a rule, active = well fitted curve in the direction sought with a large enough effect; inconclusive = small, poorly fitted or top-dose-only effect, or another doubt; inactive = no such curve, though single readings can be large; an effect the other way counts as inactive or inconclusive.
SMILES,DT40 TDP1 CPT,TDP1 block,IL-1B inflam inh,DT40 TDP1 no CPT,TGFb inhibitor,HepG2 viability
c1ccc(-c2cc(-c3nc(-c4ccccn4)no3)c3ccccc3n2)cc1,9.2µM,nt,i,8.2µM,i,i
CCc1ccc(NC(=O)Cn2c(=O)n(Cc3ccc4c(c3)OCO4)c(=O)c3oc4ccccc4c32)cc1,?,i,nt,?,i,i
CCOC(=O)c1cccc(NC(=O)C2CCN(S(=O)(=O)c3cccs3)CC2)c1,?,i,i,?,i,i
Cc1ccc2c(c1)CCC2=O,i,nt,nt,?,i,i
O=C(O)C(S)[C@@H](S)C(=O)O (stereo partly specified),i,nt,nt,i,nt,nt
Cn1cnc(S(=O)(=O)N2CCCC(c3cc(C(=O)Nc4ccc(F)c(Cl)c4)no3)C2)c1 (stereo unspecified),?,nt,i,?,i,i
O=C(NCc1cccs1)C1Cc2c(-c3ccc(Cl)cc3)ccnc2O1 (stereo unspecified),1.46µM,nt,i,1.84µM,?,i
CN1CCC(N(C)C(=O)c2ccccc2Nc2ccc(SC(F)F)cc2)CC1,i,i,i,i,i,i
O=[N+]([O-])c1cccnc1Nc1ccc(Cl)cc1,i,nt,i,i,i,i
CCn1c(O)c(/C=C/C=C/C=Nc2ccccc2)sc1=S,?,i,i,26µM,i,i
COc1cc(OC)nc(Oc2ccccc2C(=O)Oc2ccc(Cl)cc2)n1,?,i,i,16µM,i,i
C=CCOc1ccc(/C=N/Nc2ccccn2)cc1OC,i,i,i,25.9µM,i,i
O=C(Nc1cc([N+](=O)[O-])ccc1O)c1ccc2c(c1)C(=O)N(Cc1ccco1)C2=O,i,i,i,i,i,i
Cc1cc(C)cc(Nc2cc(=O)n(C3CCCCC3)c(=O)[nH]2)c1,?,i,i,18µM,i,i
O=C(Nc1ccc(-c2csc(Nc3cccc(C(F)(F)F)c3)n2)cc1)c1ccccc1,4.6µM,i,i,9.2µM,?,i
COC(=O)CC1C(C)(C)C(OC(C)=O)C2CC3C4CC(=O)OC(c5ccoc5)[C@]4(C)CCC3[C@@]1(C)C2=O (stereo partly specified),i,i,nt,i,nt,nt
C[C@@H]1CN([C@@H](C)CO)S(=O)(=O)c2ccc(Br)cc2O[C@H]1CN(C)C(=O)C1CCC1,?,nt,i,16.4µM,i,i
COc1ccc(C)cc1NC(=O)Cn1cc(S(=O)(=O)N2CCC(C)CC2)c2ccccc2c1=O,i,i,nt,?,i,i
COC(=O)c1ccc(COc2ccc(/C=C(\C#N)c3nc4ccccc4[nH]3)cc2OC)o1,7.3µM,nt,i,5.8µM,i,i
COc1ccc2c(C)cc(SCC(=O)Nc3nsc(-c4ccc(C)cc4)n3)nc2c1,i,i,i,i,i,i
COc1ccccc1C(=O)NC(=S)Nc1cccc2cc(O)ccc12,?,nt,-85,i,i,i
Cc1ccc(NCc2cccn2-c2nnc(N3CCC(C(=O)NCCC(C)C)CC3)s2)cc1,?,i,nt,21µM,nt,i
COc1ccc2cc(CCNS(=O)(=O)c3c(C)cc(C)cc3C)c(=O)[nH]c2c1,?,nt,i,i,i,i
O=C(CCC(=O)Nc1ccc(Br)cc1)N/N=C/c1cc([N+](=O)[O-])ccc1O,23µM,i,i,?,i,i
CCCCCCCC[N+](C)(C)CCCCCCCC,1.7µM,nt,nt,1.5µM,nt,nt
SMILES,DT40 TDP1 CPT,TDP1 block,IL-1B inflam inh,DT40 TDP1 no CPT,TGFb inhibitor,HepG2 viability
COc1ccc(-c2cc(NC=O)c3ncc(-c4cccc(C(=O)NCCN(C)C)c4)n3c2)c(OC)c1,3.3µM,nt,i,3.7µM,?,i
C=CCNC(=O)C1CCN(S(=O)(=O)c2cccs2)CC1,i,i,i,i,i,i
O=C1CN(C(=O)CSc2nc(-c3ccccc3)cs2)c2ccccc2N1,i,i,i,?,i,i
COc1ccccc1NC(=O)Cn1c(SCC(=O)NCc2ccccc2)nc2ccccc21,i,i,nt,?,i,i
C/C(=N\NC(=S)NC(C)C)c1ccc(Cl)s1,15µM,i,i,5.8µM,?,i
COc1ccc(N2CC(O)=C(c3nc(-c4ccccc4)cs3)C2=N)cc1,?,i,i,21µM,i,i
COc1ccccc1Nc1nc(N)nc(CSC(=S)N2CCCCC2)n1,8.2µM,nt,i,13µM,i,i
COc1ccccc1CN(C)C(=O)c1cc(C)nc2ccccc12,16µM,nt,i,16µM,i,i
COc1ccc(C)cc1NS(=O)(=O)c1ccc(NC(=O)CN(c2cc([N+](=O)[O-])ccc2C)S(C)(=O)=O)cc1,9.2µM,i,i,14.6µM,?,i
CC(C)[C@]1(c2ccc(Cl)cc2)ON(c2ccccc2C(F)(F)F)C1=O,nt,i,nt,nt,nt,nt
CCOc1ccc(CN2CCN(Cc3[nH]c4ccc(OC)cc4c3C)CC2CCO)cc1 (stereo unspecified),?,i,-66,?,i,i
Cc1ccccc1-c1nc2cc(Cl)ccc2c(=O)o1,?,nt,i,16µM,i,i
CC(=O)c1cc(-c2ccccc2)n(CCC(=O)NC2CCCCCCC2)c1C,?,i,i,23µM,i,i
CC(=O)c1ccc(NC(=O)c2sc(-n3nc(C)c(Cc4ccccc4)c3C)nc2C)cc1,23µM,i,nt,16µM,i,i
COc1ccc(CN(C)C(=O)Cn2ccc(N)nc2=O)cc1OC,i,i,i,i,i,i
CC(=O)N(Cc1cc(=O)[nH]c2ccccc12)c1ccccc1,i,i,i,i,i,i
CCOC(=O)C1CCN(C(=O)c2ccc3c(c2)NC(=O)/C(=C/c2ccccc2)S3)CC1,?,i,i,?,i,i
Cc1cc(NC(=O)COc2cccc(Oc3ccccc3)c2)no1,13µM,i,i,?,i,i
CC1(C(=O)NS(=O)(=O)c2cccc(C#N)c2)CCN1C(=O)c1cccc2ccccc12 (stereo unspecified),i,nt,i,i,i,i
O=C(NCCOc1ccccc1Cl)c1ccc2c(c1)S(=O)(=O)c1cc(Cl)ccc1C2=O,?,i,i,i,i,i
CCn1cc[n+](C)c1P(c1ccccc1)c1ccccc1,0.651µM,i,i,0.013µM,i,i
FC(F)(F)c1cccc(NC(=S)NCc2ccccc2)c1,21µM,i,i,23µM,i,i
Cc1cc(NC(=O)C2CCCCC2)n(-c2nc3ccccc3[nH]2)n1,23µM,i,i,16µM,?,i
